Compounds with a hit are over-represented: about 1.1% of the library has one in this group of screens.
HTR5A inv ctr: inverse agonist of human HTR5A in OPRM1-OPRD1 counter-screen; P47898; HTR5A cell line, luminescence, inverse agonism; inhibition, % at 9.3 µM; hit rate 0.083% among 340,000; in the data active means inhibition mostly above about 23%, no sharp cut-off; inactive means mostly below about 18%;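 further: 0% = cells with DMSO and 100% = no-cell wells with DMSO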
HTR5A ag: activates human HTR5A in OPRM1-OPRD1 agonist counter-screen; P47898; HTR5A agonist assay, luminescence, cell-based; AID 504692; activation, % at 9.3 µM; hit rate 0.61% among 340,000; in the data active means activation mostly above about 9.5%, no sharp cut-off; inactive means mostly below about 7.6%;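 further: 0% = cells with vehicle only and 100% = reference agonist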
MOR-DOR ag: OPRM1-OPRD1 heterodimerization agonism; activation, % at 9.3 µM; cells, luminescence; AID 504326; hit rate 0.3% among 340,000;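 further: 0% = vehicle-treated cells and 100% = reference agonist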
Target sequence (P35372 whole entry, looked up): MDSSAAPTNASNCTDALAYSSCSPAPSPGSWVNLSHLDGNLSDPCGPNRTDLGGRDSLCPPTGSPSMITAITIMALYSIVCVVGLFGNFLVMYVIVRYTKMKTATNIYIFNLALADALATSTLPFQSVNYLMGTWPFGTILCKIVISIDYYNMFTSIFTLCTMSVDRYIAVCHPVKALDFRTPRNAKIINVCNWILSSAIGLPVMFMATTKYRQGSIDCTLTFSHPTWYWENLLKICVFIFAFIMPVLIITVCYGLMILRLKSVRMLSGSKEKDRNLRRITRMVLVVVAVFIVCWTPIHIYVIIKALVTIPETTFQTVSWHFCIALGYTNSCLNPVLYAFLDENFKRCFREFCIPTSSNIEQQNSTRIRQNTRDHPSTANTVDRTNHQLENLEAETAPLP
Target sequence (P41143 whole entry, looked up): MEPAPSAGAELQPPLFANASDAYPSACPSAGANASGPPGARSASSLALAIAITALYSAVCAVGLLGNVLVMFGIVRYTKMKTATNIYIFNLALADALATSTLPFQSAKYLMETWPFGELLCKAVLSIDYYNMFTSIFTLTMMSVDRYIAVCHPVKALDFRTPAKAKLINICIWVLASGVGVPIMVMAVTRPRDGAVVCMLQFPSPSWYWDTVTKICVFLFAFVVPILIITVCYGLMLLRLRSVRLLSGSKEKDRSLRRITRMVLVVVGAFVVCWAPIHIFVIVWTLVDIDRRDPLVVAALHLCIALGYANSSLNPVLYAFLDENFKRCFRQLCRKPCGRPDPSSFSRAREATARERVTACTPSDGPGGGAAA
OPRM1-OPRD1 inv: mu-delta opioid heterodimer inverse agonism; P35372+P41143; cell-based MOR-DOR heterodimer luminescence; inhibition, % at 9.3 µM; hit rate 0.21% among 340,000; in the data active means inhibition above about 22%, passing the limit was not always enough;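 further: 0% = cells with DMSO and 100% = wells without cells with DMSO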
MOR-DOR ag conf: OPRM1-OPRD1 heterodimer agonism, confirmation; shares compounds with MOR-DOR ag; cells, MOR-DOR heterodimerization, luminescence complementation; activation, % at 9.3 µM; hit rate 45% among 830; AID 504904;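 further: 0% = vehicle-treated cells and 100% = reference agonist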
HTR5A ag counter: HTR5A agonism, opioid heterodimer counter-screen; AID 504905; activation, % at 9.3 µM; shares compounds with MOR-DOR ag; HTR5A agonist counterscreen, cell luminescence; hit rate 8% among 830; in the data active means activation above about 17%;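 further: 0% = vehicle-treated cells and 100% = reference agonist response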
An asterisk follows results filed as active; ! = not active in a repeat. Unless noted, no stated cut-off is given here; in the data, active means activation above about 18%; inactive means the rest.

`CSc1nc(C)cc(Oc2ccc(=O)n(C)n2)n1` gave HTR5A inv ctr 2, HTR5A ag -4, MOR-DOR ag -4 and OPRM1-OPRD1 inv 20.
CCOC(=O)C1(CCCc2ccccc2)CCN(Cc2cnn(C)c2)CC1 was read as HTR5A inv ctr 9, HTR5A ag -3, MOR-DOR ag 98*, OPRM1-OPRD1 inv inactive, MOR-DOR ag conf 115* and HTR5A ag counter -2.
`O=C(CS(=O)(=O)c1cn(CC(=O)N2CCCC2)c2ccccc12)Nc1ccccc1F` gave HTR5A inv ctr 20, HTR5A ag 0, MOR-DOR ag -1 and OPRM1-OPRD1 inv 6.
`Cc1ccc(C2=C(c3ccc([N+](=O)[O-])cc3)C(=O)OC2)cc1C` gave HTR5A inv ctr 3, HTR5A ag -5, MOR-DOR ag 2 and OPRM1-OPRD1 inv -11.
CCOCCCn1c(SCC(=O)Nc2ccc(OC)cc2)nc2ccccc2c1=O was read as HTR5A inv ctr -25, HTR5A ag 4, MOR-DOR ag -2 and OPRM1-OPRD1 inv 10.
Screening CCc1cccc(C)c1NC(=S)NCc1ccccc1 returned HTR5A inv ctr -18, HTR5A ag 11, MOR-DOR ag 1 and OPRM1-OPRD1 inv -9.
`Cc1cccc(C)c1OCC(=O)OC/C(O)=C(\C#N)c1nc2ccccc2[nH]1` gave HTR5A inv ctr -7, HTR5A ag 8, MOR-DOR ag 17 and OPRM1-OPRD1 inv -89.
For O=C(CSc1ccc(Cl)cc1)Nc1cccc(-c2nc3ccccc3[nH]2)c1 the results were HTR5A inv ctr -6, HTR5A ag 2, MOR-DOR ag 34*, OPRM1-OPRD1 inv -203, MOR-DOR ag conf 13 and HTR5A ag counter 8.
OCC1(CC2CCCCO2)CCN(Cc2ccccc2-c2ccco2)CC1 (centres undefined) was read as HTR5A inv ctr 4, HTR5A ag -1, MOR-DOR ag 96*, OPRM1-OPRD1 inv inactive, MOR-DOR ag conf 136* and HTR5A ag counter 3.
For COc1ccc(C)cc1N(CC(=O)Nc1cccnc1)S(=O)(=O)c1ccc(C)cc1 the results were HTR5A inv ctr 8, HTR5A ag 4, MOR-DOR ag 69*, OPRM1-OPRD1 inv -345, MOR-DOR ag conf 0 and HTR5A ag counter -1.
Screening CC1(C)Cc2c(cnn2-c2cccc(F)c2)C(NC(=O)CCc2cnccn2)C1 (centres undefined) returned HTR5A inv ctr 10, HTR5A ag -3, MOR-DOR ag -2 and OPRM1-OPRD1 inv 10.
For CCS(=O)(=O)Nc1ccc(C(=O)CC2(O)C(=O)Nc3ccc(Br)cc32)cc1 (centres undefined) the results were HTR5A inv ctr 31, HTR5A ag 8, MOR-DOR ag -2 and OPRM1-OPRD1 inv 8.
Cc1cn([C@H]2C[C@H](O)[C@@H](CCC(=O)NCCN3CCCCC3)O2)c(=O)[nH]c1=O was read as HTR5A inv ctr 1, HTR5A ag 0, MOR-DOR ag -3 and OPRM1-OPRD1 inv 16.
`Cc1cc(/C=C2/C(=O)NN(c3ccccc3)C2=O)c(C)n1-c1ccc(O)cc1` gave HTR5A inv ctr 9, HTR5A ag -3, MOR-DOR ag 61*, OPRM1-OPRD1 inv -314, MOR-DOR ag conf 50* and HTR5A ag counter -5.
`O=C1C=C(N2CCOCC2)c2ccccc2C1=O` gave HTR5A inv ctr 1, HTR5A ag 0, MOR-DOR ag 15 and OPRM1-OPRD1 inv -74.
Screening COCCN1Cc2cccc(C(=O)NCc3ccccc3OC)c2C1=O returned HTR5A inv ctr -20, HTR5A ag 6, MOR-DOR ag -1 and OPRM1-OPRD1 inv 8.
Screening CCOc1ccc2nc(NCCNC(=O)Nc3ccccc3)c(C#N)cc2c1 returned HTR5A inv ctr -12, HTR5A ag 3, MOR-DOR ag 50*, OPRM1-OPRD1 inv -289, MOR-DOR ag conf 29* and HTR5A ag counter 7.
COC(=O)C1=C(C)N(CCCC(=O)O)C(=O)NC1c1ccccc1OS(=O)(=O)c1ccc([N+](=O)[O-])cc1 (centres undefined) was read as HTR5A inv ctr 0, HTR5A ag 0, MOR-DOR ag 51*, OPRM1-OPRD1 inv -300, MOR-DOR ag conf 46* and HTR5A ag counter 2.
For Cc1ccc(Cl)cc1NC(=O)c1cnn2c1NC(c1ccco1)CC2C(F)(F)F (centres undefined) the results were HTR5A inv ctr -28, HTR5A ag 0, MOR-DOR ag 7 and OPRM1-OPRD1 inv -36.
`CN(C)c1ccc(C2(c3ccc(N(C)C)cc3)OC(=O)c3cc(N)ccc32)cc1` gave HTR5A inv ctr 1, HTR5A ag 0, MOR-DOR ag 4 and OPRM1-OPRD1 inv -20.
For COC(=O)c1cccc(C23CC4(C2)[C@H](CN(Cc2cccnc2)[C@@H]4c2ccccc2)C3c2ccc(Cl)nc2)c1 (some centres undefined) the results were HTR5A inv ctr -5, HTR5A ag -2, MOR-DOR ag 23*, OPRM1-OPRD1 inv -127, MOR-DOR ag conf 29* and HTR5A ag counter 0.
`CCN(CC(=O)Nc1ccccc1C(F)(F)F)C(=O)CSCc1ccc(C)cc1` gave HTR5A inv ctr -36, HTR5A ag 1, MOR-DOR ag 0 and OPRM1-OPRD1 inv -2.
For CCOC(=O)C1=C(C)N(CCCC(=O)O)C(=O)NC1c1ccccc1OS(=O)(=O)c1ccc(C)cc1 (centres undefined) the results were HTR5A inv ctr 5, HTR5A ag -2, MOR-DOR ag 62*, OPRM1-OPRD1 inv -340, MOR-DOR ag conf 58* and HTR5A ag counter 5.
`CN(C)C(CNC(=O)Nc1cccc(Cl)c1)c1cccnc1` (centres undefined) gave HTR5A inv ctr -4, HTR5A ag 5, MOR-DOR ag 202*, OPRM1-OPRD1 inv inactive, MOR-DOR ag conf 4 and HTR5A ag counter -4.
Screening CCN1CCN(CC(O)COc2ccc(C)c(C)c2)CC1 (centres undefined) returned HTR5A inv ctr -7, HTR5A ag 2, MOR-DOR ag 25*!, OPRM1-OPRD1 inv -125, MOR-DOR ag conf 0 and HTR5A ag counter 3.
For CCOc1cccc(-c2c(C(=O)N/N=C/c3ccc(Br)cc3)nnn2-c2nonc2N)c1 the results were HTR5A inv ctr 8, HTR5A ag -2, MOR-DOR ag 0 and OPRM1-OPRD1 inv 1.
For CC(NCc1cc(Br)ccc1OCC(=O)NCc1ccccc1)c1ccccc1 (centres undefined) the results were HTR5A inv ctr -2, HTR5A ag 1, MOR-DOR ag 33*, OPRM1-OPRD1 inv -169, MOR-DOR ag conf 19* and HTR5A ag counter 4.
Screening Cc1cccn2cc(-c3ccc(NC(=O)Cc4ccccc4)cc3)nc12 returned HTR5A inv ctr -73, HTR5A ag 17*, MOR-DOR ag 39*, OPRM1-OPRD1 inv -213, MOR-DOR ag conf 6 and HTR5A ag counter 11.
Screening N#C/C(=C/c1ccncc1)c1nc2ccccc2c(=O)[nH]1 returned HTR5A inv ctr -10, HTR5A ag 9, MOR-DOR ag -5 and OPRM1-OPRD1 inv 27.
Screening Cc1ccc(NC(=O)C(=O)NCc2ccc(/C=N/NC(=O)c3c(C)nc4ccccn34)o2)cc1 returned HTR5A inv ctr 9, HTR5A ag 0, MOR-DOR ag -2 and OPRM1-OPRD1 inv 10.
For CCOC(=O)C1(CCCc2ccccc2)CCN(C(=O)CCc2cnn(C)c2)CC1 the results were HTR5A inv ctr 4, HTR5A ag -2, MOR-DOR ag 0 and OPRM1-OPRD1 inv -3.
